From the supplement of paper PMC11732987, “Enantioselective OTUD7B fragment discovery through chemoproteomics screening and high-throughput optimisation” (Communications Chemistry, 2025)

Tests used:
Experiment in all cases: log2 ratio of Biotin-Ahx-Ub-VS probe labelling (fragment/DMSO); higher = less target engagement (more negative = stronger competition), active = hit call of the paper (q ≤ 0.05, log2 ratio ≤ -1)
Details in all cases: compound concentration: 200 uM; treatment time: 3 h
USP42 = target: T1, USP42 (UniProt Q9H9J4)
T1 sequence (whole entry): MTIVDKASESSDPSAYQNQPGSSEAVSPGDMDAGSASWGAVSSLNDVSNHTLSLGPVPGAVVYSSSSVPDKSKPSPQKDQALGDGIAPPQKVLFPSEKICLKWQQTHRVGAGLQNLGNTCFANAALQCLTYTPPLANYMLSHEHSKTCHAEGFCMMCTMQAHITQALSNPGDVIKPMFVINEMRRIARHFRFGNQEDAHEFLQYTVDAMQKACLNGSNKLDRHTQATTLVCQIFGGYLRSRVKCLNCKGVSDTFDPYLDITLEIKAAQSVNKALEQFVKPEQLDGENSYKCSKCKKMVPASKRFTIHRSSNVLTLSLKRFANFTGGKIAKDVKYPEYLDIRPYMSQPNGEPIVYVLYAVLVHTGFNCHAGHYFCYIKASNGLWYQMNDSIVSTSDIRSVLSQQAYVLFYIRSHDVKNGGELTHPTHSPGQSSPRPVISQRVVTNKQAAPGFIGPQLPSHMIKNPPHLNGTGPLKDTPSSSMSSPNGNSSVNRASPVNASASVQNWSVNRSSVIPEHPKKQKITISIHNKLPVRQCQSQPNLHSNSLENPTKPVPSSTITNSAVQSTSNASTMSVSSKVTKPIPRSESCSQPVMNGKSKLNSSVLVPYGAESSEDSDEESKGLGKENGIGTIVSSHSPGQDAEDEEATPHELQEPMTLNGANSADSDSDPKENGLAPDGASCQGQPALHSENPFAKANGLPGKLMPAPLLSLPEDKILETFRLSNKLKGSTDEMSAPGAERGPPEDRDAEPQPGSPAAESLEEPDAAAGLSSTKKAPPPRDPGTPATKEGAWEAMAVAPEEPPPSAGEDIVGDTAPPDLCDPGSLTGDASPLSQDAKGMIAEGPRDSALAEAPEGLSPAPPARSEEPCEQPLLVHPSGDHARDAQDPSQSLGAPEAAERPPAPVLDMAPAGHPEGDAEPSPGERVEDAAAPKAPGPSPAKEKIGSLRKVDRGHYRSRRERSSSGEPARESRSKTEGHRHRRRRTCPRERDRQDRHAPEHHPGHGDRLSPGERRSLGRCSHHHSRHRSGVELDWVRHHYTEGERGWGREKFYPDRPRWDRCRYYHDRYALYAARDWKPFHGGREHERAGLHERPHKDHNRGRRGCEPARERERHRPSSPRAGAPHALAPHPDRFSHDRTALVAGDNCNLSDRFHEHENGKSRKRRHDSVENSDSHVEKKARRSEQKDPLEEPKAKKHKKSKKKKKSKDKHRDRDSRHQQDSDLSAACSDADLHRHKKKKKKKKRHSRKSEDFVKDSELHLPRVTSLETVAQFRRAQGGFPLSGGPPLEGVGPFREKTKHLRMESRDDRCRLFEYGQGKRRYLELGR
Outline: (§1)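 Each value is an average log2 ratio of fragment to vehicle, tested by unpaired t-test. The underlying Spectronaut label-free quantities were global-median-normalised, and only proteins with ≥2 unique peptides were included. Triplicate HEK293T lysate samples (495 µg) were exposed to fragment at 200 µM or vehicle for 3 h, then to Biotin-Ahx-Ub-VS at 0.5 µM final for 1 h, before NeutrAvidin enrichment of labelled DUBs, LysC and trypsin digestion, and diaPASEF LC-MS/MS.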

USP46 = USP46 (UniProt P62068)
USP46, sequence (P62068 whole entry): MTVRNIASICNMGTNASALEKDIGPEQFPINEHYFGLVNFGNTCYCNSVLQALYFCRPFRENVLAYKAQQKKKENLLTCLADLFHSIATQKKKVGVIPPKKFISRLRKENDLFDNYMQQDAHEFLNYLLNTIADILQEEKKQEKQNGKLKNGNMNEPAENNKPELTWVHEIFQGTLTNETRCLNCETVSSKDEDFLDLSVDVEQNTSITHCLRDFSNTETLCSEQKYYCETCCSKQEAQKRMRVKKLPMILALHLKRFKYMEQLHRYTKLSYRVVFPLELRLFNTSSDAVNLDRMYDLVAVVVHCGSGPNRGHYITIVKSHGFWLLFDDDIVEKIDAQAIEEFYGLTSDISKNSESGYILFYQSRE
Outline: as §1

USP47 = target: T2, USP47 (UniProt Q96K76)
T2 sequence (whole entry): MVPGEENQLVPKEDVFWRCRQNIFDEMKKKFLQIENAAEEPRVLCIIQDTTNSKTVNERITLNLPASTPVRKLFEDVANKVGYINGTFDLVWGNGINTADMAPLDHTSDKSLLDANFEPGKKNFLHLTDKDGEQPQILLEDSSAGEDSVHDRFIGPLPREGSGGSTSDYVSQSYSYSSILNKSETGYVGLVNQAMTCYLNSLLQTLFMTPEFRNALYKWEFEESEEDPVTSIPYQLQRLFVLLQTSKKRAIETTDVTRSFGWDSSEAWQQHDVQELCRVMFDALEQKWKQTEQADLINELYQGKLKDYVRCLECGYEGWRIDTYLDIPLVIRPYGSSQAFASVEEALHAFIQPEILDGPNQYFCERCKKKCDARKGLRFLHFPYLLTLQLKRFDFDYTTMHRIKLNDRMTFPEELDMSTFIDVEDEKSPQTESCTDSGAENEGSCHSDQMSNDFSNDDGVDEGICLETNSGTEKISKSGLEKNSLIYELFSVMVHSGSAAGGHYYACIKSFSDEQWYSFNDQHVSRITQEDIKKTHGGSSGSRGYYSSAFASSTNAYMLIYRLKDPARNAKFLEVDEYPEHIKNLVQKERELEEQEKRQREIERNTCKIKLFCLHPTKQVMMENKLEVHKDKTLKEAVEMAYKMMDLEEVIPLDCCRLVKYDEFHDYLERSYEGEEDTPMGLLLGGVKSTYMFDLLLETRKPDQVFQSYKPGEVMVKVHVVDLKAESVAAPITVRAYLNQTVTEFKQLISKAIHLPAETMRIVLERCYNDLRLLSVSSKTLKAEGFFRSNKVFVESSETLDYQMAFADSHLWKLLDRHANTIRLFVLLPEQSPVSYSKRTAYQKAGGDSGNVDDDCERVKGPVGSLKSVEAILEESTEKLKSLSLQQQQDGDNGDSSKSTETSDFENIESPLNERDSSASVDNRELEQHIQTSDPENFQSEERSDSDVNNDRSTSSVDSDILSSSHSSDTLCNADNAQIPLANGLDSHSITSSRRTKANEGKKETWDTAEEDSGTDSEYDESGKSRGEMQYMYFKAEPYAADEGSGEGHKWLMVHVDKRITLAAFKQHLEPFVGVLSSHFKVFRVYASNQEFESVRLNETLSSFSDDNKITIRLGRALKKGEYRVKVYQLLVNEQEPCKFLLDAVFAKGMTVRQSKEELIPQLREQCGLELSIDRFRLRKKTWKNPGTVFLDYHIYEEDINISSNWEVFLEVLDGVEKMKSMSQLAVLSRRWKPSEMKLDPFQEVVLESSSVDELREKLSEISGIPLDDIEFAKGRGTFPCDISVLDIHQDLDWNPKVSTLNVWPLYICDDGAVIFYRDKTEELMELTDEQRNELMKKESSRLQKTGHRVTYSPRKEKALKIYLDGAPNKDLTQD
Outline: as §1

USP48 = target: T3, USP48 (UniProt Q86UV5)
T3 sequence (whole entry): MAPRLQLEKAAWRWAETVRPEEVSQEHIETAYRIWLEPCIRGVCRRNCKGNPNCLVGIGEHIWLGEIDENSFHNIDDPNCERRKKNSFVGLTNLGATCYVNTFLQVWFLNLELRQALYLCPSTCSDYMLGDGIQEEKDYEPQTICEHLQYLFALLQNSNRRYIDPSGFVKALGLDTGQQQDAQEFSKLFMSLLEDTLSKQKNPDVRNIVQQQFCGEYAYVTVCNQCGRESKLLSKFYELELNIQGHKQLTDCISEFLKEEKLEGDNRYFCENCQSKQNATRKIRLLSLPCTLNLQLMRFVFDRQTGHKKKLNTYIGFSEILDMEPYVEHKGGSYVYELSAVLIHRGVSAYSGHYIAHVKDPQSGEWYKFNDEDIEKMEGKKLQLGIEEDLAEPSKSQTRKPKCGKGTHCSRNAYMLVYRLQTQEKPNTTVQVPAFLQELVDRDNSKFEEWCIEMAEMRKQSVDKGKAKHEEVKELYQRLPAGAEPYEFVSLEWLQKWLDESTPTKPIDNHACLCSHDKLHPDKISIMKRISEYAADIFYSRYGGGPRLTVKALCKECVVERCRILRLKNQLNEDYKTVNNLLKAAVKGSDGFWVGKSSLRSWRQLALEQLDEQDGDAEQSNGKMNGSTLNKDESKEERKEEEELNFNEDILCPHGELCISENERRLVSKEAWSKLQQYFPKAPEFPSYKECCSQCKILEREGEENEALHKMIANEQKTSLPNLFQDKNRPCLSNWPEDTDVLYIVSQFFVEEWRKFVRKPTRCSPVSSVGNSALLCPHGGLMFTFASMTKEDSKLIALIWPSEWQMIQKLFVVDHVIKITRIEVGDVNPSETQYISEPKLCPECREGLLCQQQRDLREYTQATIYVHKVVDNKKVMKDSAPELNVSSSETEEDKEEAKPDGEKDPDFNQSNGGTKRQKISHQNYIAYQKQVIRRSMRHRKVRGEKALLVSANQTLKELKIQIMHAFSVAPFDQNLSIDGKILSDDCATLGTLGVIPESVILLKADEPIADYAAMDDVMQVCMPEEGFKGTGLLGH
Outline: as §1

USP5 = target: T4, USP5 (UniProt P45974)
T4 sequence (whole entry): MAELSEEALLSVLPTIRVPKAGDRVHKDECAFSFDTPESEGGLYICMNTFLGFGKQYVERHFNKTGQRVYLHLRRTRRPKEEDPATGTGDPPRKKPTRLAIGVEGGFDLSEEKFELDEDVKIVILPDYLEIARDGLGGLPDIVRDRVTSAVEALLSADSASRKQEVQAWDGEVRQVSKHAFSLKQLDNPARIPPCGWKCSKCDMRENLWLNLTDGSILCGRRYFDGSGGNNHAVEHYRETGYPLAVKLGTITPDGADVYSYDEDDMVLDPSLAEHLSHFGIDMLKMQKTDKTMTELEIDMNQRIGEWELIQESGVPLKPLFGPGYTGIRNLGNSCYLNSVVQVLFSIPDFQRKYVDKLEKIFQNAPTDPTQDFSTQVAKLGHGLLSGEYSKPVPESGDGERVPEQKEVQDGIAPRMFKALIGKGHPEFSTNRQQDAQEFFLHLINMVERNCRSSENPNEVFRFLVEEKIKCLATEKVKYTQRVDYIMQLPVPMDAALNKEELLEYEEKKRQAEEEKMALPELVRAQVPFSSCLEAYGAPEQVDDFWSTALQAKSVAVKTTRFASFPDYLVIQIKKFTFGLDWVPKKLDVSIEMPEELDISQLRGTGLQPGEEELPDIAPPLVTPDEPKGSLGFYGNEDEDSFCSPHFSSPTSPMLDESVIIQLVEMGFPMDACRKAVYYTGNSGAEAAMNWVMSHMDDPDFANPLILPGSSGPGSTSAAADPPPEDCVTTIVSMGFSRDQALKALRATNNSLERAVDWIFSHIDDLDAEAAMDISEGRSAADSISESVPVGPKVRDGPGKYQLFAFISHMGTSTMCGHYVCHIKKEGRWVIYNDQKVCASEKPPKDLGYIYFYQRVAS
Outline: as §1

USP54 = USP54 (UniProt Q70EL1)
Outline: as §1

USP7 = USP7 (UniProt Q93009)
USP7, sequence (Q93009 whole entry, looked up): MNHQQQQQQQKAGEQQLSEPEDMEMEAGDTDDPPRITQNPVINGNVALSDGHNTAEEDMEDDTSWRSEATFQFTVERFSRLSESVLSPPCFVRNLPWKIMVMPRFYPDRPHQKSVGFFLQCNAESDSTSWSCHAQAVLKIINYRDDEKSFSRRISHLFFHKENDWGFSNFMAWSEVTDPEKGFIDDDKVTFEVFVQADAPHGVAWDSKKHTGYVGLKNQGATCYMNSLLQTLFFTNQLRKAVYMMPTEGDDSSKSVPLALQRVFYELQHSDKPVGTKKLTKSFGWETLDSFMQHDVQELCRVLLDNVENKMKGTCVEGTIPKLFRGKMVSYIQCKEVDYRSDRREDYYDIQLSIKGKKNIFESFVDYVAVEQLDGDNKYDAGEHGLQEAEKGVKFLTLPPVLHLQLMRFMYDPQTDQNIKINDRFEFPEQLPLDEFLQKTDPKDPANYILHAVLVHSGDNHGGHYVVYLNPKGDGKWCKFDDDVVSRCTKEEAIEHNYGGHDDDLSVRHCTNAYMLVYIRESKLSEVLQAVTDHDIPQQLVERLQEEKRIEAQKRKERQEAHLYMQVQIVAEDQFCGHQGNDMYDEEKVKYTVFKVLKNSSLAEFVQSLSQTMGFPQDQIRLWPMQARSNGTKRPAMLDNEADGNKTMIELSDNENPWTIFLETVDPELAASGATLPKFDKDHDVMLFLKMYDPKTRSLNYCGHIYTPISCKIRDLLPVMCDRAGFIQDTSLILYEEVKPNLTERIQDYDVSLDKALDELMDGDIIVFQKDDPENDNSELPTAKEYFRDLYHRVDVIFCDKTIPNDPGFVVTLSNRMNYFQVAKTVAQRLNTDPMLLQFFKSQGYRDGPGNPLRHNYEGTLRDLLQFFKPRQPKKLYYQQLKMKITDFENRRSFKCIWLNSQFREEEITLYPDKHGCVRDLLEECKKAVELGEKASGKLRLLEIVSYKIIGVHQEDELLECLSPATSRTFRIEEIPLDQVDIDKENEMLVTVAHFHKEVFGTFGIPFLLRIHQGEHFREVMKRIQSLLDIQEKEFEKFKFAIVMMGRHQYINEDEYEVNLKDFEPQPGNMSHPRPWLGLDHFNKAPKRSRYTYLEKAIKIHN
Outline: as §1

USP8 = target: T5, USP8 (UniProt P40818)
T5 sequence (whole entry): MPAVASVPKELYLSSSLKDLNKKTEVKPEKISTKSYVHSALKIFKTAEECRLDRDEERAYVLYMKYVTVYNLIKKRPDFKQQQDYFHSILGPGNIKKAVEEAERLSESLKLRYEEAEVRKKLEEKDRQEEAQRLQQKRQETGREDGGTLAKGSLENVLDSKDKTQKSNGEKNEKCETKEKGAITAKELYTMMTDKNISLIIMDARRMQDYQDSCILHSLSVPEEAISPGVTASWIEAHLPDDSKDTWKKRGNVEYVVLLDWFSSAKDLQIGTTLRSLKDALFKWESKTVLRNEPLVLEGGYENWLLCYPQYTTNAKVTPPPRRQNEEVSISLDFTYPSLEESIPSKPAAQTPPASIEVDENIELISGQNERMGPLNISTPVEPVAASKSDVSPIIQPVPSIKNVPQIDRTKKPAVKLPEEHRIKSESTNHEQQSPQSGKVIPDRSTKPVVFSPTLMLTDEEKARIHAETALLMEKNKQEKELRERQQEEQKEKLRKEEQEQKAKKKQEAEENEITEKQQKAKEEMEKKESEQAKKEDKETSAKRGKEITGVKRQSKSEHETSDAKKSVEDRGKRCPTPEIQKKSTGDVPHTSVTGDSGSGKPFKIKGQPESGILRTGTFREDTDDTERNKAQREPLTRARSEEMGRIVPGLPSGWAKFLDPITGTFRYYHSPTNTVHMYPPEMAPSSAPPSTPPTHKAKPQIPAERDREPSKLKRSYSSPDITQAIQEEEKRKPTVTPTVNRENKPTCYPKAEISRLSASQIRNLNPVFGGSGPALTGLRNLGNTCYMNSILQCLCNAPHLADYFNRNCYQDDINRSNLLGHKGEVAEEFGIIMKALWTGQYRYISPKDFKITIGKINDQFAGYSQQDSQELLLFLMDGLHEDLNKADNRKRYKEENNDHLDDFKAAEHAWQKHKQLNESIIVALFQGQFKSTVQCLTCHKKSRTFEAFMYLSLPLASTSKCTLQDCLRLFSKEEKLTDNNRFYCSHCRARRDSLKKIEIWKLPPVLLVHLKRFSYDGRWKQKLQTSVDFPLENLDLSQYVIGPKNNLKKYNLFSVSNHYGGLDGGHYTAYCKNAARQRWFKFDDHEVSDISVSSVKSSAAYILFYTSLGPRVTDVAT
Outline: as §1

USP9X = USP9X (UniProt Q93008)
USP9X, sequence (Q93008 whole entry): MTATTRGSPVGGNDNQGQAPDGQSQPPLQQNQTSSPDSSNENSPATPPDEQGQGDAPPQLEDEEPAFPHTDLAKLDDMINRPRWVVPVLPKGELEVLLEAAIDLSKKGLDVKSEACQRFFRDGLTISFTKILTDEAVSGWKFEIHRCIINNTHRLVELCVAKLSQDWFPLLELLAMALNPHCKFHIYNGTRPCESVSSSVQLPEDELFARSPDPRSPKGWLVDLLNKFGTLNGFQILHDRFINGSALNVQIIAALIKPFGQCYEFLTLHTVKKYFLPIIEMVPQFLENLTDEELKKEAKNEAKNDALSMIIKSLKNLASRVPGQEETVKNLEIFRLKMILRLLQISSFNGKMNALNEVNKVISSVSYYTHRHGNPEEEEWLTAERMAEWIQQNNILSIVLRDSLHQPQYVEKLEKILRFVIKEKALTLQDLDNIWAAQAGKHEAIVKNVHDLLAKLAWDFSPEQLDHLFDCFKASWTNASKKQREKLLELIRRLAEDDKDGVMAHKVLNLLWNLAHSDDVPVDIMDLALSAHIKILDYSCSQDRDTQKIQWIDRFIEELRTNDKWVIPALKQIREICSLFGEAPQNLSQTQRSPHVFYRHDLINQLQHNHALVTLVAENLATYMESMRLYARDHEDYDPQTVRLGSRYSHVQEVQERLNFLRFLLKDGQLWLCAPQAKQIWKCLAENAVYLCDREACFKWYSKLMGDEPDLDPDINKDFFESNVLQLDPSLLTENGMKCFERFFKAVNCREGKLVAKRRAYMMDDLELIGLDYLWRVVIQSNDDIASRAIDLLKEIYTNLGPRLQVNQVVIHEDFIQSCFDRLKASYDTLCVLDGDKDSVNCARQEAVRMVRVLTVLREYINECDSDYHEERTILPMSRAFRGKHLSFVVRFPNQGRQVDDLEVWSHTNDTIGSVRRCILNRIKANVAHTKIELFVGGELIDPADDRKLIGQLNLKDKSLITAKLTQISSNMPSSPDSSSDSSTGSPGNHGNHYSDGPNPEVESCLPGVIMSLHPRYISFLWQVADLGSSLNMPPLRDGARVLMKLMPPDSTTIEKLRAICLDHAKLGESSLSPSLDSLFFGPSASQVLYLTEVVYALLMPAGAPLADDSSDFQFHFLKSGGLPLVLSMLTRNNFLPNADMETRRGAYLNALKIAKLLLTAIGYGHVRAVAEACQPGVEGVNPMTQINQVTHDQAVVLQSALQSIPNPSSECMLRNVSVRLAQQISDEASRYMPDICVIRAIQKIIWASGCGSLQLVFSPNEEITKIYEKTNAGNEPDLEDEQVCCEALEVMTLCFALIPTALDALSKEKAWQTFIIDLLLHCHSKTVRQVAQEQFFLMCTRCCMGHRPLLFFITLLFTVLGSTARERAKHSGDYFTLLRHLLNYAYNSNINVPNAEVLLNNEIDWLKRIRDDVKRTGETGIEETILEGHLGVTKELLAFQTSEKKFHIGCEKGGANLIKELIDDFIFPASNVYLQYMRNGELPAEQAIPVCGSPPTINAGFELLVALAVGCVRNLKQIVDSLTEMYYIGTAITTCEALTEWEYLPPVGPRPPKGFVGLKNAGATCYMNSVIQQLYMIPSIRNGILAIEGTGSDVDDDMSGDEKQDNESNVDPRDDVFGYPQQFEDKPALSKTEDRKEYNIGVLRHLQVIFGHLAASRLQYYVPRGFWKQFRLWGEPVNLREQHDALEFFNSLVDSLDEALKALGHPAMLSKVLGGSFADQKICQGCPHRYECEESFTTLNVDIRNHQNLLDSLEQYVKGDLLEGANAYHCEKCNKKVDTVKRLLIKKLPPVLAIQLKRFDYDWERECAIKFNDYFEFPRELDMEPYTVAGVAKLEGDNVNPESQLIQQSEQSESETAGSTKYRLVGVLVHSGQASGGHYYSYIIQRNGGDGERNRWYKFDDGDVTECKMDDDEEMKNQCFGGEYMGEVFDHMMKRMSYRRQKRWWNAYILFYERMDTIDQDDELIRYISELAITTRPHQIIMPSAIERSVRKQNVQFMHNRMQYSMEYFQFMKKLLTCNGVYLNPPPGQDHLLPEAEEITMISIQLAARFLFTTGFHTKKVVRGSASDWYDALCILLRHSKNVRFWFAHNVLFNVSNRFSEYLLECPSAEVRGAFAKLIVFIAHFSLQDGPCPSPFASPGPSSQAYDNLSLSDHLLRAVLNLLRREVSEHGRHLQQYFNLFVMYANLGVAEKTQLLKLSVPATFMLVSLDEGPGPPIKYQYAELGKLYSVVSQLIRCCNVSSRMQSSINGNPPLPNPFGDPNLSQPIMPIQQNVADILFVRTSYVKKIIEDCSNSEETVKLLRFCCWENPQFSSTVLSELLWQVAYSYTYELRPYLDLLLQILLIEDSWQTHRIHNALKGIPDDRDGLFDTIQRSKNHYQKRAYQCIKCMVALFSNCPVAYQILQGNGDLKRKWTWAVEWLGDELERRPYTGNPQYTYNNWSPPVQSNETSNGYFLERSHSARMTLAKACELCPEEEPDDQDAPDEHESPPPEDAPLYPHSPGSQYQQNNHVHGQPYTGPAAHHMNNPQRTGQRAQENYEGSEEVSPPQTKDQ
Outline: as §1

UniProt O00487 = target: UniProt O00487
UniProt O00487, sequence (O00487 whole entry): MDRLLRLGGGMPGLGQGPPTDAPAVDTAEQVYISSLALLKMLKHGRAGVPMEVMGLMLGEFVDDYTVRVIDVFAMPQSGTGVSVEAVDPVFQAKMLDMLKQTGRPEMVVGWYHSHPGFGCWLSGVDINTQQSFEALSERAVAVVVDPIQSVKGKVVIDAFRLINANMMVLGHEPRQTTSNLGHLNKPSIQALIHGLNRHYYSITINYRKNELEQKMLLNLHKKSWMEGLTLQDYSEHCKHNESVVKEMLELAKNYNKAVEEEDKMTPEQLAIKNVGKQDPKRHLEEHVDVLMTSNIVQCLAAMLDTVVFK
Outline: as §1

Measured: log2 ratio of Biotin-Ahx-Ub-VS probe labelling

O=C(CCl)N1CCN(C(=O)N2CCCCC2)CC1
inactive: USP42 0.232 | USP46 -0.637 | USP47 -0.616 | USP48 -0.949 | USP54 0.892 | USP8 -0.843 | UniProt O00487 -0.0311
active: USP5 -1.13 | USP7 -1.12 | USP9X -1.11
